Our source for the growth values is PubChem BioAssay (NCI).

This is part of a sample that, as a whole, favours compounds with a hit. Of some 83,000 tested, about 20% had one in any assay.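 Cell lines were cultured in 96-well plates, exposed to a single compound concentration, and assessed for percent growth 48 hours later.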 Activity calls are given as the source filed them. How the source made its calls: active means growth percent below 10; inactive means the rest.

In the test the test system is DU-145 prostate. In words: NCI-60 one-dose screen, 48 h (100 = growth as untreated, 0 = no growth, -100 = all killed). As to conditions: 10 µM unless noted.
Consider `CCN(CC)c1ccc(-c2cc(-c3cc(OC)c(OC)c(OC)c3)nc(N3CCOCC3)c2C#N)cc1`, for which the growth was 38.8% (inactive).

On to `COc1ccc2[nH]cc(-c3noc(C(=O)c4cn(C)c5ccc(F)cc45)n3)c2c1`, for which the growth was 103% (inactive).

Take `CCCc1cc(=O)n2c(C(=O)Nc3cccc(C(=O)OCC)c3)c(C(=O)Nc3ccc(F)cc3)sc2n1`: the growth is 79.9% [30 µM] (inactive).

For `O=S(=O)(Nc1ccc(I)cc1F)c1ccc(-c2cnc(C3CC3)o2)cc1`, the growth was 78.2% (inactive).

Consider `COC(=O)c1cccc(NC(=O)c2ccc(-c3cccc(N)c3)o2)c1`, for which the growth was 110% (inactive).

On to `O=C(/C=C/c1ccccc1)c1ccc(O)c(CN2CCN(c3cc4c(cc3F)c(=O)c(C(=O)O)cn4C3CC3)CC2)c1`, for which the growth is 31.3% (inactive).

`Cc1[nH]c(-c2cc(N)ccc2Cl)c2c1C(=O)CCCC2`: the growth was 66.3% (inactive).

For the molecule `Nc1nc2ncc(CCNc3ccc(C(=O)O)cc3)nc2c(=O)[nH]1`, the growth is 128% (inactive).

As to `O=C1c2cc3c(cc2-c2c1c1ccc(F)cc1c(=O)n2CCCNCCO)OCO3`, the growth was -68.5% (active).

Take `N#C/C(=C\c1ccc(-c2cc(C(F)(F)F)ccc2Cl)o1)c1nc(-c2ccco2)cs1`: the growth was 108% (inactive).

`O=c1cc(CSc2nnc(-c3ccc(F)cc3)o2)c2ccc3ccccc3c2o1`: the growth is 107% (inactive).

For `C=C(C)[C@@H]1CC[C@]2(C(=O)OC)CC[C@]3(C)[C@H](CC[C@@H]4[C@@]5(C)C/C(=C/c6cccc(I)c6)C(=O)C(C)(C)[C@@H]5CC[C@]43C)[C@@H]12`, the growth was 113% (inactive).

For `O=C1OCC2=C1C(c1ccncc1)c1cc3c(cc1N2CCO)OCO3` (stereo not drawn), the growth was 107% (inactive).
